# Compounds without any hit were thinned out: in the full panel of roughly 83,000, 20% have a hit.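 Results are percent growth after 48 hours of single-concentration exposure. 100 means growth as in untreated cells, lower positive values show inhibition; negative values down to -100 show cell death.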 Unmarked numbers belong to inactive results. Calls of active or inactive are those of the source.
# System: NCI-H226 lung
# Experiment: NCI-60 one-dose screen, 48 h (100 = growth as untreated, 0 = no growth, -100 = all killed)
# Conditions: 10 µM unless noted
# Experimental: Growth inhibition of the NCI-H226 human Non-Small Cell Lung tumor cell line is measured as a screen for anti-cancer activity. Cells are grown in 96 well plates and exposed to the test compound for 48 hours. Compounds are tested at a single concentration, which is 10^-5 M for most compounds. The reported endpoint is percent growth (GI% or GIPRCNT), where numbers from 0 - 100% represent growth inhibition, and numbers from -100% - 0 represent cell death. For example, a value of 40 represents 60% growth inhibition. A value of 0 means no net growth occurred over the course of the experiment. A value of -40 indicates 40% of cells at the beginning of the experiment died by the end of the experiment. A value of -100 means all cells are dead at the end of the experiment.
# NCI-60 Human Tumor Cell Lines Screen was performed using the standard one-dose NCI protocol, which is described in more detail at https://dtp.cancer.gov/discovery_development/nci-60/default.htm.
# Compounds with GIPRCNT values below 10 were considered active. Activity score was based on GIPRCNT using the following formula: […]
# Score is 0 for GIPRCNT values of 100 or above, 50 for GIPRCNT values of 0, and 100 for GIPRCNT values of -100.
row,Structure (SMILES),growth
1,COc1ccc(/C=C\c2cc(OC)c(OC)c(OC)c2)c(NS(=O)(=O)c2ccc(Cl)cc2)c1O,18.4%
2,CC(C)(C)N1CC1C#N (stereo not given),103%
3,Cc1c2cc(Cl)c3ccccc3c2c[n+]2ccccc12,43.5%
4,C/C1=C/C(=O)O[C@@H]2C[C@@H](CC[C@H](C)/C=C\C=C\CC1)O[C@@](O)([C@@H]1CSC(=O)N1CO)C2,46.1%
5,COC(C(=O)[C@@H](O)[C@@H](C)O)[C@@H]1Cc2cc3cc(O[C@H]4C[C@@H](O[C@H]5C[C@@H](O)[C@H](O)C(C)O5)[C@H](O)C(C)O4)c(C)c(O)c3c(O)c2C(=O)[C@H]1O[C@H]1C[C@@H](O[C@H]2C[C@@H](O[C@H]3C[C@@H](O)[C@@H](O)C(C)O3)[C@@H](O)C(C)O2)[C@H](O)C(C)O1 (stereo not given in full),-22.2% (active)
6,COC(=O)[C@@H](C)C[C@H](Cc1ccccc1)NC(=O)c1csc([C@@H](C[C@H](C(C)C)N(C)C(=O)[C@@H](NC(=O)[C@H]2CCCCN2C)C2CC2)OC(C)=O)n1,20.5%
7,N#Cc1c(Br)n(C2OC(CO)C(O)C2O)c2ncnc(N)c12 (stereo not given),135%
8,C/C(CC(C)(C)N1CC1)=N\NC(=O)Nc1cccc2ccccc12,56.4%
9,Cc1cc(N(CCCl)CCCl)ccc1/C=N\NC(=O)c1ccncc1,-7.98% (active)
10,Clc1ccc(CO/N=C(\Cn2ccnc2)c2ccc(Cl)cc2Cl)c(Cl)c1,-8.01% (active)
11,COc1cccc2c1c(C(=O)c1ccco1)cn2Cc1ccc(F)cc1,96.3%
12,CC(CO)NC1CCCCC1 (stereo not given),119%
13,ClCCN(CCCl)c1ccc(OCc2ccccc2)cc1,84.6%
14,Nc1c(F)cc(-c2nc3cc(F)ccc3[se]2)cc1Br,-16.3% (active)
15,COC(=O)[C@@]1(C)CC[C@]2(C)CC[C@]3(C)C4=CC=C5C(=CC(=O)C(O)=C5C)[C@]4(C)CC[C@@]3(C)[C@@H]2C1,-59.1% (active)
16,COc1cc2ncnc(Nc3ccc(F)c(Cl)c3)c2cc1OCC(=O)N1CCN(C)CC1,102%
17,Clc1cccc(NCOOC2(OOCNc3cccc(Cl)c3)CCCCC2)c1,94.7%
18,CN1CCCCC1C(C)(O)c1ccccc1 (stereo not given),99.7%
19,O=C(Nc1ccc(Br)cc1)c1cc(Br)cc(Br)c1O,10.6%
20,COC(=O)[C@@H](C)C[C@H](Cc1ccccc1)NC(=O)c1nc([C@@H](C[C@H](C(C)C)N(C)C(=O)[C@@H](NC(=O)[C@H]2CCCCN2C)C(C)C)OC(C)=O)sc1C(C)C,52.4%

row,Structure (SMILES),growth
1,CN(C)C(=O)Oc1ccccc1-c1ccccc1,96.4%
2,COC(=O)[C@]12CCC(C)(C)C[C@H]1[C@H]1C(=O)C[C@@H]3[C@@]4(C)C[C@@]5(CC(C)(C)[C@@H]4CC[C@@]3(C)[C@]1(C)CC2)OO[C@@](C)(C(F)(F)F)O5,86.5%
3,COc1ccc(N(CC(=O)NCCC[Te]c2ccccc2)C(=O)CNC(=O)OC(C)(C)C)cc1,1.45% (active)
4,CC[C@H](C)[C@H](NC(=O)[C@H]1CCCCN1C)C(=O)N(C)[C@H](CC(=O)c1nc(C(=O)N[C@@H](Cc2ccccc2)C[C@H](C)C(=O)O)cs1)C(C)C,92.3%
5,NC1CC2CCCCC2CC1(O)c1ccccc1 (stereo not given),92.2%
6,O=C1C2CC=CCC2C(=O)N1SC(Cl)(Cl)Cl (stereo not given),106%
7,COc1ccc(C2=N[C@@H](Cc3ccccc3)C(=O)Nc3ccsc32)cc1,76.3%
8,CCCC(C)C1(CC)C(=O)NC(=O)N(C)C1=O (stereo not given),85.5%
9,C/C=C(\C)C(=O)O[C@@H]1C(O)[C@H]2OC(COC(=O)CCC(=O)CCCCCC[C@H](CCCCC)O[C@@H]3OC(C)[C@H](OC(C)=O)C(O)[C@H]3O2)[C@H]1OC(=O)/C=C/c1ccccc1 (stereo not given in full),1.09% (active)
10,N#C[Se]CCN1C(=O)c2ccccc2C1=O,36.3%
11,Cc1ccc(S(=O)(=O)C(Cl)(Cl)Cl)cc1,80.4%
12,O=C1NC(=O)C(=Cc2ccc(OCCCCC3CCCCC3)c(Cl)c2)C(=O)N1,102%
13,CC[C@H](C)[C@H](NC(=O)c1cccn1C)C(=O)N(C)[C@H](C[C@@H](OC(C)=O)c1nc(C(=O)N[C@@H](Cc2ccccc2)C[C@H](C)C(=O)OC)cs1)C(C)C,7.57% (active)
14,COC(=O)N[C@H]1CCc2c(Br)c(OC)c(OC)c(OC)c2-c2ccc(SC)c(=O)cc21,12.5%
15,COc1ccc(/C=C\c2cc(OC)c(OC)c(OC)c2)c(NS(=O)(=O)c2ccc(F)cc2)c1O,35.1%
16,CC(=O)[O][Hg][c]1c(N)c(C)cc(C)c1F,90.2%
17,CCOC(=O)C(Cc1ccc(N(CCCl)CCCl)cc1)NC(=O)C(CC(C)C)NC(C)=O (stereo not given),50%
18,Nc1cc2nc3ccccc3nc2cc1N,85.6%
19,COc1ccc2c(c1)c(-c1nc(-c3c[nH]c4ncccc34)cs1)cn2CCCCN1CCCCC1,39.6%
20,CN1C(=O)C(=Cc2cn(CCCCCCn3c4ccccc4c(=O)c4ccccc43)c3ccccc23)C(=O)N(C)C1=O,-20.8% (active)
